Compound activity: PubChem BioAssay, National Center for Advancing Translational Sciences (NCATS)
Many of the other results were omitted from the sample, so hits are more common in it than they were.
KDM5B inh: Primary screen for KDM5B Histone Demethylases FDH-coupled qHTS | Lysine-specific demethylase 5B (Homo sapiens), Q9UGL1 | KDM5B demethylase, FDH-coupled NADH fluorescence (FDH is formaldehyde dehydrogenase) | Potency, µM (doses to about 57.7 µM), actives largely listed as inhibitors | 2.6% of 220,000 active; active = well fitted inhibition curve with a large enough effect; note: 0% is about no effect; nearly all actives have a fitted effect of over 70% in size
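Inhibition is measured as reduced NADH fluorescence generation from FDH coupling to formaldehyde release. Truncated KDM5BΔAP at 200 nM final acts on H3K4me3 peptide (12.5 µM in substrate mix) in pH 7.5 HEPES buffer with Tween-20, 30 min, room temperature.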
The depositor's hits bear a star; i = inactive. Potency is the fitted concentration of half-maximal effect.

SMILES	KDM5B inh
Cn1nc(C(=O)OCc2nc(-c3ccc(Cl)cc3)no2)c2ccccc21	i
Cc1cnc(-c2ccccc2)n1CCNC(=O)c1cccnc1	i
COC[C@@H]1CN(c2ncccn2)C[C@H]1C(=O)NCc1c(C)n[nH]c1C	28.2µM*
N=C(N)c1ncccn1	i
Cc1noc2c(-c3cccc(CO)c3)cc(-c3cccc(C(F)(F)F)c3)nc12	i
COc1ccc(C(=O)N[C@@H]2CN(c3ncccn3)C[C@H]2CN(C)C)cc1F	25.1µM*
Cn1ccc(NC(=O)c2nn(Cc3ccccc3)c(=O)c3ccccc23)n1	i
COc1ccc(S(=O)(=O)Nc2nc3ccccc3nc2NCc2ccccc2Cl)cc1	i
CN1CCC(NC(=O)c2cc(-c3ccccc3Cl)nc3ccccc23)CC1	i
CCc1ccc(/C=N/O)cc1	i
Cc1cccc(-c2ccc3c(c2)C(=O)N2CC[C@H](NC(=O)c4cccs4)[C@H]2C(=O)N3)c1C	i
CC(C)CNC(=O)C(C)(C)Oc1nn(CC2CC2)c2ccc(CN3CCCC3)cc12	39.8µM*
O=C(NCc1ccncc1)c1nc2c(o1)CCN(CCCc1ccccc1)CC2	i
O=C(COc1ccc(-c2nnc(Nc3ccccc3)c3ccccc23)cc1)N1CCCCC1	i
O=C(Nc1ccc2cc[nH]c2c1)c1csc(NC2CC2)n1	i
CCn1c(CC2CCN(S(=O)(=O)c3cccc(C)c3)CC2)nn(C)c1=O	i
COc1ccc(-n2ccnc2CN2CCC(Cc3nncn3C)CC2)cc1	i
COc1cccc(NCc2cc(=O)n3[nH]c(-c4ccc(C)cc4)nc3n2)c1	i
Cc1ccc(-c2[nH]ncc2CN2C[C@@H](CO)[C@H](c3ccccn3)C2)cc1	i
O=C(NCCc1ccccc1)c1ccc(Cl)c(S(=O)(=O)N2CCOCC2)c1	i
CC(=O)N1CCC(C(=O)N[C@@H]2COCC[C@@H]2OCc2ccccc2)CC1	i
CN1C[C@@H](NC(=O)c2ccc3c(c2)OCO3)C[C@H]1c1nc(-c2ccc(Cl)cc2)no1	31.6µM*
Cc1ccc(C(=O)NCCn2nc(-c3ccc(Cl)cc3)ccc2=O)cc1C	i
O=C(O)c1cc2c(s1)CN(C1CCCC1)C2	i
Cc1ccc(C2Cn3nnc(-c4noc(-c5cc(F)ccc5Cl)n4)c3CO2)cc1 (stereo not drawn)	i
SMILES	KDM5B inh
CN1CCN(c2nc3ccccc3nc2C(=O)Nc2ccc(OC(F)(F)F)cc2)CC1	i
CCCN(C)C(=O)CC1COc2ccc(C(=O)NCCOC)cc2N1C (stereo not drawn)	31.6µM*
Cc1noc2c(-c3cccnc3N3CCOCC3)cc(-c3ccccc3)nc12	35.5µM*
c1cc(-c2ccnc3nc(C4CCC4)nn23)ccn1	28.2µM*
CCCC(=O)N1Cc2ccccc2CC2(CCN(C)C2)C1 (stereo not drawn)	i
CSCC(=O)N[C@H]1CCN2C(=O)c3ccccc3NC(=O)[C@H]12	i
Cc1cc(OCCn2c(CNC(=O)c3ccco3)nc3ccccc32)ccc1Cl	i
COCCN1C(=O)[C@@H]2C[C@@H](CN2Cc2ccc(Cl)cc2)Oc2ccccc21	i
CCCc1ccc(S(=O)(=O)NC2CCN(c3ccc(=O)n(CC4CC4)n3)CC2)cc1	28.2µM*
O=C(C1CCN(S(=O)(=O)N2CCOCC2)CC1)N1CCc2nc3cc[nH]n3c(=O)c2C1	31.6µM*
CN(CCOc1ccc(F)cc1)C(=O)c1cn(C)c2ccccc12	i
CCCC(C)NC(=O)CN(c1ccccc1OC)S(C)(=O)=O (stereo not drawn)	i
O=C(Nc1ccc(F)c(Cl)c1)C1CCN(C(=O)c2ncn3c2COC(c2ccccc2)C3)CC1 (stereo not drawn)	i
COc1cccc(-c2cc(C(=O)Nc3cc(OC)ccc3OC)[nH]n2)c1	i
CSc1cccc(NC(=O)Cn2c(Nc3cc(C)cc(C)c3)nc(C)cc2=O)c1	28.2µM*
Cc1nc2sccn2c1-c1csc(Nc2cccc(Cl)c2C)n1	i
Fc1ccc(Cc2nc3nccc(-c4ccncc4)n3n2)cc1	i
Cc1ccc(C(=O)O)cc1NC(=O)c1ccco1	i
N#Cc1ccc(CN2CCC(c3nc4ccc(F)cc4c(=O)[nH]3)CC2)cc1	i
NCC(=O)N1Cc2ccccc2CC2(CCCCN2CC2CCCC2)C1 (stereo not drawn)	i
COCCn1c(-n2nc(C)cc2C)nc2c1c(=O)n(Cc1ccccc1Cl)c(=O)n2C	i
Cc1nc2ccccc2n1CCC(=O)N1CC[C@H](CO)[C@@H](O)C1	i
CC(=O)Nc1ccc(CN(C)C(C)c2cccs2)cc1 (stereo not drawn)	i
COc1ccc2ccccc2c1CN1CCC2(CC1)[C@H](O)C[C@@H]2OCCN	i
Cn1ccnc1C(=O)c1cccc(NC(=O)C(=O)NCCO)c1	i
CCC(=O)N1CCCCCCNC(=O)CC1c1ccccc1 (stereo not drawn)	i
CCC(Oc1ccccc1F)C(=O)Nc1ccccc1Cl (stereo not drawn)	i
